HEK293 tox: Cytotoxic Profiling in HEK 293 Cell Line of Diverse Libraries Using Quantitative High-Throughput Screening; hit rate 6.6% among 94,000; HEK 293 viability, ATP luminescence (CellTiter-Glo), 48-72 h; AID 1345083, 2018; Potency, µM (highest dose often 115 µM), for the others: at the top dose activity change, negative = cytotoxicity, usual class: inhibitors; also: % is scaled to controls: 0 for no effect and ±100 for the full control effect; nearly all actives have a fitted effect of over 60% in size
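CellTiter-Glo luminescence (cellular ATP) was read after 48 or 72 hr of compound exposure at 37 degree Celsius. Cells were HEK 293 plated at 250 cells/well.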
FLuc inh-1: Firefly luciferase inhibition profiling of diverse chemical library using quantitative high-throughput screening; purified P. pyralis luciferase, luminescence, biochemical; Potency, µM (doses to about 115 µM), hits mostly inhibitors; hit rate 2.5% among 76,000; AID 1347043, 2019; also: % is scaled to controls: 0 for no effect and ±100 for the full control effect; nearly all actives have a fitted effect of over 65% in size
Target sequence (P08659 whole entry, looked up): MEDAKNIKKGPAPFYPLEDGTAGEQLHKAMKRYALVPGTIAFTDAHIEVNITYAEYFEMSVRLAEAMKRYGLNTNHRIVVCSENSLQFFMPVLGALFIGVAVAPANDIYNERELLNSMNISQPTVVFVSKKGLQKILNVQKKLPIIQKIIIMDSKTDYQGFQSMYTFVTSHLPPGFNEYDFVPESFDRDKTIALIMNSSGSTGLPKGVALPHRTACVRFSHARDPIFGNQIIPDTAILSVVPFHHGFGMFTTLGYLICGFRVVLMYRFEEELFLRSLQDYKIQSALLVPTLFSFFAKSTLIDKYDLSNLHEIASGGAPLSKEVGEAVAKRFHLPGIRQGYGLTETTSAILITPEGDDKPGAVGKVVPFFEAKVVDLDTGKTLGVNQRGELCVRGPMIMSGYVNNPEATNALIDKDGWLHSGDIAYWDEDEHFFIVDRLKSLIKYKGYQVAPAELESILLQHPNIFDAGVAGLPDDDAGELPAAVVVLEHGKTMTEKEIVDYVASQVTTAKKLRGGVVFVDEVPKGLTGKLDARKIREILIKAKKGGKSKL
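Purified P. pyralis luciferase (10nM final) in 50mM Tris acetate pH 7.5, 10mM Mg acetate, 0.01% Tween-20, 0.05% BSA with 10uM D-luciferin and 10uM ATP. Compounds titrated qHTS. Luminescence imaged on CCD.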
GPT2 inhibitor: Primary qHTS assay for inhibitors of Glutamate pyruvate transaminase 2 (GPT2). hit rate 0.25% among 100,000. Recombinant GPT2, coupled pyruvate oxidase/HRP Amplex Red fluorescence. Potency, µM (doses to about 57.7 µM), for the others: top-dose activity change, negative = inhibition, actives largely listed as inhibitors. AID 1671188, 2021; also: % is scaled to controls: 0 for no effect and ±100 for the full control effect; nearly all actives have a fitted effect of over 60% in size
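Inhibition is scored from Amplex Red fluorescence generated when pyruvate oxidase and HRP act on pyruvate released by GPT2. Reactions contain 10ng/uL enzyme, 250uM a-KG and 2mM L-alanine and run 30 min at room temperature.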
hNpr1 antagonist: Natriuretic polypeptide receptor (hNpr1) antagonism - Primary qHTS | HEK293 hNpr1 GloSensor cGMP, ANP-stimulated luminescence | Potency, µM (titrated, usually from 46.3 µM), for inactives: at the highest dose activity change, negative = inhibition, usual class: inhibitors | hit rate 1.6% among 76,000 | AID 1347048, 2019; calls by dose curve; also: % is scaled to controls: 0 for no effect and ±100 for the full control effect; nearly all actives have a fitted effect of over 60% in size
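HEK293 cells stably expressing human Npr1 and cGMP GloSensor pGS-40F, loaded 2 h with 2% GloSensor reagent, given compound 30 min at room temperature. Luminescence read before and 20 min after 0.1 nM hNppA.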
3T3 cytotox: Cytotoxic Profiling in NIH 3T3 Cell Line of Diverse Libraries Using Quantitative High-Throughput Screening. NIH 3T3 viability, CellTiter-Glo ATP luminescence, 48-72 h. hit rate 4.3% among 94,000. Potency, µM (titrated, usually from 96.7 µM), without a hit: top-dose activity change, negative = cytotoxicity, usual class: inhibitors; also: % is scaled to controls: 0 for no effect and ±100 for the full control effect; nearly all actives have a fitted effect of over 55% in size
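ATP-dependent luminescence (CellTiter-Glo) served as the viability signal for NIH 3T3 cells treated with compound for 48 or 72 hr at 37 °C.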
FLuc SDR no ATP: Firefly luciferase (FLuc-C-HiBiT) SDR gain of signal screen - without ATP; shares compounds with FLuc inh-1; Purified FLuc-C-HiBiT, Nano-Glo HiBiT luminescence, no ATP; Potency, µM (highest dose often 32.7 µM), for the others: at the top dose activation (signal gain), usual class: activators; hit rate 7.8% among 1,300; also: nearly all actives have a fitted effect of over 55% in size
FLuc SDR ATP: Firefly luciferase (FLuc-C-HiBiT) SDR gain of signal screen - plus ATP. shares compounds with FLuc inh-1. purified FLuc-C-HiBiT + ATP, HiBiT complementation luminescence. Potency, µM (highest dose often 32.7 µM), inactives show at the highest dose activation (gain of signal), hits mostly activators. hit rate 8.7% among 1,300;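 also: signal reports ligand binding via conformational change of the enzyme rather than luciferase catalysis; % of control where 0% means no effect; nearly all actives have a fitted effect of over 55% in size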
FLuc inh-2: Firefly luciferase (FLuc-C-HiBiT) enzymatic inhibition screen - Functional assay. shares compounds with FLuc inh-1. purified FLuc-C-HiBiT enzyme, luciferin luminescence. Potency, µM (series often up to 32.7 µM), inactives show at the top dose activity change, negative = inhibition, hits mostly inhibitors. AID 1963320, 2024. hit rate 42% among 1,300; also: % is scaled to controls: 0 for no effect and ±100 for the full control effect; nearly all actives have a fitted effect of over 70% in size
Active calls of the source: *; i = inactive; u = inconclusive; x = no result shown; [ ] = another dose, or the depositor's remark. The list is not random: actives were taken first. Their share in the collection is about 10%. Unless noted, calls follow the shape of the dose curve; as a rule, active = well fitted curve in the direction sought with a large enough effect; inconclusive = small, poorly fitted or top-dose-only effect, or another doubt; inactive = no such curve, though single readings can be large; an effect the other way counts as inactive or inconclusive. Potency is read from the fitted curve at half-maximal effect.

SMILES	HEK293 tox	FLuc inh-1	GPT2 inhibitor	hNpr1 antagonist	3T3 cytotox	FLuc SDR no ATP	FLuc SDR ATP	FLuc inh-2
CCOC(=O)c1ccc(NC(=O)c2nsc3ccccc23)cc1	x	x	x	x	x	26%	20%	3.5µM*
Fc1cccc(-c2cnc(Nc3ccc(N4CCOCC4)cc3)c3c2CCO3)c1	u	10µM*	-4%[88.5 µM]	-28%[70.6 µM]	u	17%[49.3 µM]	10%[49.3 µM]	u
OCc1ccnc(-c2ccc(-c3ccn[nH]3)cc2)c1	0%	10µM*	-4%	5µM*	-14%	23%	u	u
Cc1ccc(-c2nnc(C3CN(C(=O)Cc4cccc(C)c4)CC34CCOCC4)o2)cc1 (centres undefined)	u	i	-7%	-12%	-30%	x	x	x
CCNC(=O)Nc1ccc2c(c1)CN(Cc1ccc(Cl)cc1)C(=O)C(C)O2 (centres undefined)	u	i	i	-25%	u	x	x	x
COc1ccc(-c2ncc3c(n2)OCCN(Cc2ccccc2)C3=O)cc1	u	2.5µM*	-3%[88.5 µM]	28µM*	u	19%[49.3 µM]	15%[49.3 µM]	u
CN(CC(=O)N(Cc1ccc(C2CCCCC2)cc1)c1ccc(C(=O)O)cc1)S(=O)(=O)c1c(F)c(F)c(F)c(F)c1F	x	x	i	x	x	x	x	x
CC(=O)N(C)Cc1ccc(-c2ccccc2)cc1	u	u	0%[88.5 µM]	0%[70.6 µM]	-24%[138 µM]	x	x	x
Nc1ncnc2c1ncn2[C@H]1O[C@H](CO)[C@@H](O)[C@@H]1O	x	x	x	x	x	11%	10%	2%
CCc1cccc(NCc2ccccc2-c2nnc(-c3ccccc3Cl)o2)c1	x	x	x	x	x	12%	11%	-4%
O=C(NCc1ccncc1)C1CCN(C(=O)c2ncn3c2COC(c2ccccc2)C3)CC1 (centres undefined)	-2%	2.8µM*	-1%	u	-14%	20%	0.88µM*	1.8µM*
CCN1CCN(C(=O)c2cc3n(n2)CC(c2ccc(Br)cc2)OC3)CC1 (centres undefined)	u	i	-34%	-25%	u	x	x	x
O=C(O)c1ccc(-c2noc(-c3ccc(C(F)(F)F)cc3)n2)cc1	x	x	x	x	x	u	0.44µM*	0.31µM*
CCOc1cccc(-c2nc(C3CCOC3)no2)c1 (centres undefined)	i	13µM*	4%	1%	1%	13%	11%	-3%
COc1ccc(/C=C/c2ccc3c(c2)C(=O)N2CC[C@H](NC(=O)COCC(=O)O)[C@H]2C(=O)N3)cc1	u	7.9µM*	i	-2%	u	u	u	9.9µM*
COc1ccc(-c2cc3c(ccn3C(C)C)c(C(=O)NCc3c(C)cc(C)[nH]c3=O)n2)cn1	u	i	4%	1%	u	x	x	x
CC1=C[C@@H](CNC(=O)c2cccnc2)[C@H](C(C)C)C[C@H]1CC(=O)NCc1ccccn1	-22%[172 µM]	u	u	-1%[70.6 µM]	0%[174 µM]	x	x	x
CC(C)(C)C1CCc2nc(NC(=O)c3cccc(Cl)c3)sc2C1 (centres undefined)	x	x	x	x	x	17%	16%	2.5µM*
CCCS(=O)(=O)N1CC(c2nc(Cc3cccnc3)no2)C1	-8%	x	-5%	x	-37%	x	x	x
O=C(c1ccc2oc(-c3cccc(F)c3)nc2c1)N1CCCCC1CCO (centres undefined)	u	14µM*	-6%	-21%	u	18%	16%	u
CCCNCc1ccc(-c2ccccc2)o1	-6%	i	u	-1%	i	x	x	x
NCc1cccc(-c2cccs2)c1	-9%[172 µM]	x	3%[88.5 µM]	x	u	x	x	x
O=C(NC1CCN(Cc2cccc(-c3cccs3)c2)CC1)c1ccc(F)cc1	u	x	-5%	x	u	x	x	x
CC(=O)c1cc2ccccc2s1	x	x	i	x	x	x	x	x
CCc1ccc(C(=O)Nc2ccc3c(N4CCOCC4)ncnc3c2)cc1	u	10µM*	-6%	2%	8.9µM*	u	u	7.9µM*
SMILES	HEK293 tox	FLuc inh-1	GPT2 inhibitor	hNpr1 antagonist	3T3 cytotox	FLuc SDR no ATP	FLuc SDR ATP	FLuc inh-2
COc1ccc(NC(=O)C2CCN(C(=O)c3ncn4c3COC(c3ccccc3)C4)CC2)cc1 (centres undefined)	8%	8.9µM*	i	1%	i	11%	u	u
Cc1cn2nc(C(=O)Nc3ccc(C(=O)N4CCCC4)cc3)cc2c(=O)[nH]1	u	7.9µM*	i	5%	u	u	u	9.9µM*
Cc1ccc(-c2nnc(SCc3ccccc3)o2)cc1	x	x	x	x	x	15%	18%	u
COc1cccc(CN2CCc3nc(Nc4ccc5c(c4)OCCO5)ncc3C2)c1	x	x	x	x	x	17%	13%	u
Cc1ccc(NC(=O)Nc2ccc(C)n(CC(=O)NC(C)c3cccnc3)c2=O)cc1 (centres undefined)	u	1.1µM*	i	-15%	-21%	7µM*	u	1.6µM*
CC(C)NC(=O)c1ccnc(-c2nnc3ccc(Nc4ccccc4)nn23)c1	u	i	4%[88.5 µM]	2%[70.6 µM]	u	x	x	x
Cc1ccc2nc(-c3ccc(NC(=O)COc4ccccc4)cc3)sc2c1	x	x	x	x	x	26%	19%	6.2µM*
Cc1ccc(CNC(=O)c2ccc3c(c2)CN(Cc2cnn(C)c2C)CCO3)cc1	u	i	-6%	u	-9%	14%	8%	-7%
Cc1cn2c(=O)cc(COC(=O)c3ccccc3F)nc2s1	x	x	x	x	x	12%	u	u
Cn1ncc2c(C(=O)NCCc3ccccc3)cc(C(C)(C)C)nc21	u	x	1%	x	u	x	x	x
O=C(Cc1ccc(F)cc1)N1CCC(C(=O)N2CCC(c3ccccc3)CC2)CC1	u	x	-12%	x	u	x	x	x
O=C(NCCn1cccc1-c1nc(-c2ccc3c(c2)OCO3)no1)c1ccc(Cl)cc1	u	14µM*	i	-22%	-26%	13%	12%	u

Screening results deposited in PubChem by National Center for Advancing Translational Sciences (NCATS).
